Reference: article PMC4336329 (PLoS ONE, 2015)
Out of some 310,000 compounds screened, about 14,000 (4.5%) showed an effect of 50% or more. Effects have a minus sign here. This is one part of a sample in which strong results are shown more often than they occur.

Target: human ether-à-go-go-related gene (hERG) potassium channel (human, UniProt Q12809)
Experiment: primary screen, population patch clamp on CHO cells stably expressing hERG; higher = less effect of the substance
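Note: peak tail current of the secondary pulse compared with the same well before compound.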

Chain of human ether-à-go-go-related gene (hERG) potassium channel (Q12809 whole entry, looked up): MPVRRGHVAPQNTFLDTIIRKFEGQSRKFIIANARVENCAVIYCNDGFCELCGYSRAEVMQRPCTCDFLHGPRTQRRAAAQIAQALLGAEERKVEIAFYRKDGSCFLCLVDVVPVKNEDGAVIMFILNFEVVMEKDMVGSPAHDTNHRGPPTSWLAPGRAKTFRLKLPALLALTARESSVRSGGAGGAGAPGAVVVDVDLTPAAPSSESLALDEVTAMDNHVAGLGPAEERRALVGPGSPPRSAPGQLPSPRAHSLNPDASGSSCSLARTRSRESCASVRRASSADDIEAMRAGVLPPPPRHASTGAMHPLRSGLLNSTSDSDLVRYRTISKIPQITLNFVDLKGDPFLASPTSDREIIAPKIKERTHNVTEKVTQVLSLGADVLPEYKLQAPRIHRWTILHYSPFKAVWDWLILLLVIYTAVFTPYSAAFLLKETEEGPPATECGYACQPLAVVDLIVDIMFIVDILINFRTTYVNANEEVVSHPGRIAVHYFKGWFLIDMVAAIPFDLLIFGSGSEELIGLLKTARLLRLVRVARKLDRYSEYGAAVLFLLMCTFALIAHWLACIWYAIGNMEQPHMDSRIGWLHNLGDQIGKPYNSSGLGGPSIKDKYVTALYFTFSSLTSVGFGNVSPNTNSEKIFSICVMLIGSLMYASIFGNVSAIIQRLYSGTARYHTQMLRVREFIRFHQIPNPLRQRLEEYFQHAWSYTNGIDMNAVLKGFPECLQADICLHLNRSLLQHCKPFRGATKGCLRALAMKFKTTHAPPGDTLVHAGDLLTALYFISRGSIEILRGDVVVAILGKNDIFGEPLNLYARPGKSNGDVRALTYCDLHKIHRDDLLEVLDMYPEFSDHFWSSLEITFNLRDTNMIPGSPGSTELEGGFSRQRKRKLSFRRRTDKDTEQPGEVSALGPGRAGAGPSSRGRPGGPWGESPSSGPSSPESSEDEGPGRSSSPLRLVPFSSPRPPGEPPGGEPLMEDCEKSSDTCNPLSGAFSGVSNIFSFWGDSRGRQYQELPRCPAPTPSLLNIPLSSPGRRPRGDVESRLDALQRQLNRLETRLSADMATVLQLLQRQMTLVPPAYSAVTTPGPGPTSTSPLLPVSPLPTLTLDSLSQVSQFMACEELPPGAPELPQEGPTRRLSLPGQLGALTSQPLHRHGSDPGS

Structure (SMILES) | hERG current change (%, negative = inhibition) at 10uM [%]
O=C(NCCCN1CCCC1)Nc1ccccc1[N+](=O)[O-] | 18.1
Cc1ccc(NC(=O)CN2CCN(Cc3ccccc3)CC2)cc1Cl | -46
Cc1nc2nc(-c3ccc(F)cc3)cn2nc1C | 7.58
CCOc1ccccc1N1CCN(C(=O)c2cc3cc(OC)ccc3[nH]2)CC1 | -3.66
C=CCN1C(=O)C(C)(C)N(C(=O)c2cccc([N+](=O)[O-])c2)c2ccccc21 | -16.4
COc1cc(OC)c(OC)cc1CN1CCN(c2ccccc2OC)CC1 | -31.1
COc1ccc(C(=O)NC2CCCCCC2)cc1OC1CCN(C(C)=O)CC1 | -4.48
COc1cc(-c2nnc(SC/C=C/c3ccccc3)n2N)cc(OC)c1OC | -3.66
CC(C)C[C@@H](CSc1ccc(Br)cc1)N1CCN(CCc2ccccc2)CCC1=O | -70.6
O=C(CCCN1C(=O)c2ccccc2C1=O)N1CCc2ccccc2C1 | -27.2
CCOC(=O)c1cc2c(=O)n3ccccc3nc2n(CCCOC)c1=NC(=O)C(C)(C)C | -7.42
COC(=O)Cn1ncn2c(cc3oc(C)cc32)c1=O | 13.1
C/C(=N\NC(=O)c1nc2ccccn2c1C)c1cc2ccccc2o1 | -63
Cc1ccc(-n2nnnc2Sc2nc([N+](=O)[O-])nn2C)c(C)c1 | -27.6
Cc1ccc(Cn2nnc3c(=O)[nH]c(C4CCN(S(=O)(=O)c5ccc(F)cc5)CC4)nc32)cc1 | 6.62
O=C1CCCN1c1cc(Cl)ccc1Cl | 2.17
CC(=O)c1c(C)[nH]c(C(=O)COc2ccc3c(C)cc(=O)oc3c2)c1C | 7.54
CCN(Cc1ccc(OC)c(COC)c1)CC1CCCN(CCc2cccc(OC)c2)C1 (stereo not drawn) | -26.3
COCCn1c(C)cc(C2=NNC(=Nc3ccc(Cl)cc3Cl)SC2)c1C | 7.57
CCNc1ccc([N+](=O)[O-])cc1 | 4.89
CC(=O)c1cccc(NCC(=O)Nc2cccc(S(=O)(=O)N3CCCCC3)c2)c1 | -31.6
CCCCC1(C(=O)OCC)NC(c2ccc(O)cc2)C2C(=O)N(c3ccccc3)C(=O)C21 (stereo not drawn) | -3.73
COc1ccc(-c2cc(C(F)(F)F)nc(SCCC(=O)NCc3ccccc3)n2)cc1 | -14.5

Structure (SMILES) | hERG current change (%, negative = inhibition) at 10uM [%]
COc1cccc(CNc2nc(C(F)(F)F)nc3ccccc23)c1 | 0.0262
CCSc1nnc(NC(=O)[C@@H](NC(=O)c2ccccc2F)C(C)C)s1 | -8.27
Cc1cc(C(=O)Nc2ccc(C)c(S(=O)(=O)N3CCOCC3)c2)c(C)o1 | -6.59
O=S(=O)(NC(=S)NC1CCCCC1)c1ccc(Br)cc1 | 9.58
COc1ccc(CNC(=O)CN(Cc2ccccc2)C(=O)CCC(=O)Nc2ccccn2)cc1 | -55.9
CCNC(=O)CC1C(=O)N(c2cccc(C)c2)C(=O)N1CCC(C)C (stereo not drawn) | -75
N=c1n(CCOc2ccccc2)c2ccccc2n1CCN1CCOCC1 | -42.9
COCCN(Cc1ccccc1)C(=S)Nc1ccc(Cl)cc1 | 11.1
CC(C)OC(=O)Cn1nnc(-c2ccccc2)n1 | 0.0206
COc1cc(C(=O)NNC(=O)c2cc(C)[nH]n2)cc(OC)c1OC | 18.8
O=C(COC(=O)CCC(=O)c1cccs1)NC1CCCCC1 | 1.55
C=CCn1c(SCC(=O)N2CCc3ccccc3C2)nc2ccccc2c1=O | -61.5
COc1ccc(-c2[nH]ncc2CN2CCCCCCC2)c(OC)c1 | -54.7
CC(=O)N1CCN(CC(O)Cn2c3ccccc3c3ccccc32)CC1 (stereo not drawn) | 7.81
CNC(=O)c1nc(C)n(-c2ccc([N+](=O)[O-])cc2)n1 | -3.99
CCOc1ccc2ncc(S(=O)(=O)c3ccccc3)c(N3CCN(c4ccc(OC)cc4)CC3)c2c1 | -10.9
Cc1nn2c(NCCN(C)C)c3c(nc2c1-c1ccccc1)CCCC3 | -41.4
COc1ccc(S(=O)(=O)N2CCC(NC(=O)c3cccnc3)CC2)cc1 | -64.7
COc1cc(Cl)ccc1NC(=O)COc1ccccc1C(=O)NN | -15.4
Cn1cc(C(=O)c2ccccc2)cc1-c1nc2ccccc2n1C | -41.9
O=C(O)c1ccc(NCc2nc3ccccc3n2Cc2ccccc2)cc1 | -4.61
COC(=O)c1c(NC(=S)NN2CCOCC2)sc2c1CCCC2 | 8.03
Cc1ccc2oc(=O)cc(CN3CCOCC3)c2c1 | -8.53

Structure (SMILES) | hERG current change (%, negative = inhibition) at 10uM [%]
O=[N+]([O-])c1ccc(N2CCN(S(=O)(=O)c3ccccc3)CC2)cc1NCc1cccnc1 | 1.8
COc1ccc2cc1Oc1ccc(cc1)C[C@H]1c3cc(c(OC)cc3CCN1C)Oc1c(OC)c(OC)cc3c1[C@H](C2)N(C)CC3 | -37.4
Cc1ccc(NC(=S)N(CCN2CCOCC2)Cc2ccccc2F)cc1Cl | -12.3
CN(CC1CCCN(CCc2ccc(Cl)cc2)C1)C(=O)c1ccoc1 (stereo not drawn) | -85.7
Cc1cccc(NC(=O)COc2ccccc2C)n1 | 7.83
CCCC(=O)Oc1ccc(N(C(=O)CCC)S(=O)(=O)c2cccs2)cc1 | 10.9
COc1ccc(/C(C)=N/NC(=O)CNC(=O)c2ccncc2)c(OC)c1 | 3.47
COC(=O)c1cc(C(=O)N2CCN(c3ccccc3OC)CC2)cc([N+](=O)[O-])c1 | -34.7
Cc1ccc(CCN2CC(C(=O)N3CCN(c4ccc(F)cc4)CC3)CC2=O)cc1 (stereo not drawn) | -57.4
Cn1c(N2CCN(C(=O)NCc3ccccc3)CC2)nc2ccccc21 | -60
Nc1nc(Cn2nnc(-c3ccccc3F)n2)nc(N2CCOCC2)n1 | -73.4
O=C(O)C(=O)O.O=[N+]([O-])c1cccc(OCCCN2CCC(Cc3ccccc3)CC2)c1 | -78.1
Cl.OC(COc1ccc(Cl)cc1)CN1CCCCC1 (stereo not drawn) | -61.9
CCOC(=O)N1CCN(S(=O)(=O)c2ccc([N+](=O)[O-])cc2)CC1 | -23.9
Cc1ccc(-n2c(C)nc3ccccc3c2=O)cc1C | -52.2
COc1cccc(C(=O)NCCSCc2ccccc2Cl)c1 | -53.2
Cn1c(=O)cc(SCC(=O)NCCCN2CCOCC2)c2ccc(Cl)cc21 | -3.15
Cc1ccc(CNc2nc(C)c(C(=O)N(C)C)s2)cc1 | 4.98
CC(C)(C)NC(=O)NCc1ccco1 | 8.48
COc1cc(OC)cc(-c2cc3nc(C)c(CCC(=O)NCc4ccccc4)c(C)n3n2)c1 | -33.8
O=C(NCCCN1CCOCC1)c1onc(CSc2ccncc2)c1C(=O)NCCCN1CCOCC1 | -5.25
c1ccc(SCCN2CCc3ccccc3C2)cc1 | -19.3
Cc1ccc(C)c(NC(=O)CN2C(=O)CNC2=O)c1 | 0.955

Structure (SMILES) | hERG current change (%, negative = inhibition) at 10uM [%]
Cc1ccc(C(=O)n2c3ccccc3c3ccccc32)cc1 | 15.9
CC(C)S(=O)(=O)c1cnc(N2CCOCC2)nc1N | 11.4
O=C(Nc1ccc(F)cc1F)N1CCN(c2ncccn2)CC1 | -8.77
Nc1cc(N)nc(SCC(=O)c2ccc3c(c2)NC(=O)CO3)n1 | 8.41
CC1CCN(CCCNC(=O)c2cc3c(s2)-c2ccccc2OC3)CC1 | -74.6
COc1ccc(CNC(=O)C2CCN(S(=O)(=O)c3cccc4nonc34)CC2)cc1 | -0.634
N#Cc1c(NCCCO)nc(NCc2ccccc2)c2c1CCN(Cc1ccccc1)C2 | -43.4
O=C(Cn1nc(-c2ccccc2)ccc1=O)Nc1cccc(NC(=O)c2ccccn2)c1 | -0.657
Cc1cccc(NS(=O)(=O)c2ccc(C(=O)NCCCN3CCCC3=O)cc2)c1C | 4.04
CCOC(=O)c1c(N)sc2c1CCN(CCc1ccccc1)C2 | -28.6
Cc1cccc(/C=C2\Sc3ccc(C(=O)N4CCCCC4)cc3N(C)C2=O)c1 | 12.1
COc1ccccc1CNC(=O)Cn1c(=O)oc2cc(Cl)ccc21 | 0.41
O=C(NCc1ccccc1)c1cccc(COc2ccc(Cl)cc2)c1 | 5.77
O=C(NCCCn1ccnc1)c1nn2c(C(F)(F)F)cc(-c3ccc(Br)cc3)nc2c1Cl | -65.7
Cc1cccn2c(=O)c3cc(C(=O)NC4CCCCC4)c(=N)n(Cc4ccc(F)cc4)c3nc12 | -77.1
Br.Cc1ccccc1Cn1c(=N)n(CC(=O)c2ccco2)c2ccccc21 | -65
COCCCNC(=S)N1CCC(NC(=O)c2ccco2)CC1 | -4.82
COc1ccc(S(=O)(=O)N2CCOCC2)cc1NC(=O)CC1CCCC1 | -6.2
O=C(COc1ccccc1)N(Cc1ccco1)C1CCS(=O)(=O)C1 (stereo not drawn) | -11.5
O=C(CCN1CCCCC1)N=Nc1c(O)[nH]c2ccccc12 | 11.3
OCCOCCn1c(C(CO)Nc2nc(-c3ccc(F)cc3)cs2)nc2ccccc21 (stereo not drawn) | -29.4
